A selection: hits, their analogues and other compounds. The true share with any hit is near 2.7%.
CendR NRP1 mod: modulators of CendR peptide binding to NRP-1, primary screen, biochemical, fluorescence polarization, uHTS; Neuropilin-1 (Homo sapiens), O14786; FAM-RPARPAR peptide binding to NRP-1; inhibition, % at 25 µM; 360,000 compounds, 0.85% hits;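 active = inhibition or corrected inhibition above about 18%, plus a signal ratio from 0.5 to 1.5, limit read from the data, passing the limit was not always enough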
F508del corr: F508del CFTR correction, initial screen, CFBE line, single point | CFBE cells, YFP halide quenching; stimulated with forskolin plus potentiator P3; % fluorescence drop versus neutral controls | activity (quench increase), % at 7.58 µM | 350,000 compounds, 0.36% hits | AID 720511, 2013;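 active = mean added fluorescence quench of at least 8% versus neutral control, with both replicates also reaching 8%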;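 also: cells transiently co-express mutant CFTR-F508del with the halide-sensitive YFP; corrector assay measuring rescue of mutant channel to the surface after 24 h compound exposure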
MPTP inh: mitochondrial permeability transition pore inhibitors, primary screen, biochemical, isolated mouse mitochondria, absorbance; 360,000 compounds, 1.4% hits; inhibition, % at 10 µM; Ca2+ swelling absorbance, 30 min; AID 602449, 2012;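 active = inhibition of 50% or more, scaled per plate between neutral and stimulator controls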
SKN-1 block: suppressors of acrylamide-induced Pgst-4::GFP reporter in worms, primary screen, SKN-1 inhibitor project, whole organism, uHTS, GFP/RFP fluorescence ratio, strain VP596; C. elegans VP596 Pgst-4::GFP/RFP ratio, 24 h; inhibition, % at 21.8 µM; 360,000 compounds, 0.49% hits;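 active = interference check ratio from 0.5 to 1.5 plus GFP to RFP signal ratio inhibition reaching or exceeding a fixed threshold, cut at about 30% in these data, passing the limit was not always enough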
ATG4B inh: ATG4B protease inhibitors, primary screen, biochemical, fluorescence, uHTS. inhibition, % at 8.33 µM. AID 504462, 2011. 340,000 compounds, 0.51% hits. ATG4B cleavage of LC3-PLA2, NBD-HPC fluorescence, 1 h; in the data active = inhibition above about 40%
Target sequence (Q9Y4P1 whole entry, looked up): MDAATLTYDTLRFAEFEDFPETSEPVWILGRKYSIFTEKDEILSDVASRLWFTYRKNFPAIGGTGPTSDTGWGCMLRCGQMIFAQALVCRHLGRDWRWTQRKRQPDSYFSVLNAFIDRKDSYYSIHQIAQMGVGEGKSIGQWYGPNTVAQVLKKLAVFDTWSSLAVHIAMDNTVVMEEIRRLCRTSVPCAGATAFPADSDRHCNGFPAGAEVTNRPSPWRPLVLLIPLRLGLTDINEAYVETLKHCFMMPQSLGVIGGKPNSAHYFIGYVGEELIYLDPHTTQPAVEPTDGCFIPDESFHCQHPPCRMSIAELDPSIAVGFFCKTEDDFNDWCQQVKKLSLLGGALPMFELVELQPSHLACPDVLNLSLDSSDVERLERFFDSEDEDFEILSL
A number is an active result; n = inactive; x = not tested or not shown.

SMILES	CendR NRP1 mod	F508del corr	MPTP inh	SKN-1 block	ATG4B inh
C(=C1c2ccccc2-c2ccccc21)c1ccccn1	n	n	n	52	n
CN1CCC(N(C)CC(=O)Nc2ccccc2N2CCOCC2)CC1	n	x	n	40	n
O=C(Nc1ccc(Cl)cc1)C1CCN(C(=O)c2ccco2)CC1	n	n	n	n	n
C=CCN1C(=O)/C(=C2/Sc3ccccc3N2CCCS(=O)(=O)O)SC1=S	n	x	n	n	n
COc1cc(C(=O)N2CCC(C(N)=O)CC2)ccc1OCc1c(C)noc1C	n	9.4	n	n	n
C[C@@H]1CN([C@H](C)CO)C(=O)c2cc(NC(=O)c3ccncc3)ccc2O[C@@H](C)CCCCO[C@@H]1CN(C)Cc1ccc(C(F)(F)F)cc1	x	n	x	x	x
O=C(Cc1cccc([N+](=O)[O-])c1)Nc1cccc(C(=O)N2CCOCC2)c1	n	n	n	n	n
COc1ccc(-n2ncc3c(N4CCC(C)CC4)ncnc32)cc1	n	n	n	n	n
COc1ccc2c3c([nH]c2c1)[C@@H](CO)N(Cc1ccccc1F)CC31CCN(S(C)(=O)=O)CC1	x	n	x	x	x
CN(C)C(=O)c1cccc(-c2ccc3c(c2)[C@@H]2[C@@H](CCN2C(=O)C2CCC2)[C@@H](CO)N3)c1	x	n	x	x	x
Cc1ccc(S(=O)(=O)N(C)C[C@@H]2OCCCC[C@@H](C)Oc3ccc(NS(=O)(=O)c4ccc(Cl)cc4)cc3C(=O)N([C@@H](C)CO)C[C@@H]2C)cc1	x	8.6	x	x	x
CSc1nc(N2CCOCC2)c2c(c1C#N)CC(C)(C)OC2	n	x	n	37	n
COc1cc(C2Nc3cccc4cccc(c34)N2)cc(OC)c1OC(C)=O	25.3	x	n	n	n
CCOC(=O)N1C2=NC(C(=O)OC)=C(C(=O)OC)[C@@H]3N(C)c4ccc(OC)cc4[C@]23C[C@H]1C(=O)OC	25.3	n	n	n	n
Cc1c(C#N)c(O)n(CCO)c(=O)c1N=Nc1ccc2c(c1)COC2=O	n	x	n	48	n
O=S(=O)(Cc1ccccc1)N1CCCCN2[C@H](CO)[C@H](c3ccc(-c4ccccc4)cc3)[C@H]2C1	x	n	x	x	x
Cc1cccc(Nc2nc(N)nc(-c3oc4ccccc4c3C)n2)c1	n	12.3	n	n	n
O=C(c1ccc2c(c1)OCO2)N1CC2(C1)[C@H](c1ccccc1)[C@@H](CO)N2C(=O)C1CC1	x	n	x	x	x
O=c1cc[nH]c2ccc([N+](=O)[O-])cc12	34	n	n	n	n
CCC(=O)Nc1ccc2c(c1)OC[C@H](C)N(Cc1ccncc1)C[C@@H](C)[C@H](OC)CN(C)C2=O	x	n	x	x	x
COc1ccc(S(=O)(=O)N(C)C[C@@H]2Oc3ccc(N(C)C)cc3CC(=O)N([C@H](C)CO)C[C@@H]2C)cc1	x	n	x	x	x
CCOc1cc(CNC(C)(C)CO)cc(Br)c1OCc1ccc(Cl)cc1Cl	n	x	n	n	n
COCC#Cc1ccc(CC[C@H]2O[C@H]3CC[C@H](CO)O[C@H]3C[C@@H]2n2cc(C3(O)CCCC3)nn2)cc1	x	n	x	x	x
CO[C@@H]1CN(C)C(=O)c2ccc(NC(C)=O)cc2OC[C@@H](C)N(C(=O)C2CCOCC2)C[C@H]1C	x	n	x	x	x
CC(=O)c1ccccc1OCCOc1ccccc1C(C)=O	n	n	n	n	n
Cc1nc(NCc2cccnc2)c2c3c(sc2n1)CCCC3	n	12	n	n	n
COc1ccc(-c2cc(=O)oc3cc(OCC(=O)N(C)C)ccc23)cc1	n	n	n	37	n
O=C1NCCc2c1[nH]c1ccc([N+](=O)[O-])cc21	n	11	n	n	n
CN(C)CCCNc1c2c(nc3ccccc13)CCC2	n	n	n	n	n
C[C@H](CO)N1C[C@H](C)[C@H](CN(C)Cc2cccnc2)Oc2cc(-c3cncnc3)ccc2S1(=O)=O	x	n	x	x	x

Screening results: PubChem, several laboratories
